# Experimental data from PubChem BioAssay AID1039 (National Center for Advancing Translational Sciences (NCATS), 2008).
# The source made the active and inactive calls. Calls come from the whole dose curve.
# Assay: Normal 2 Cell Viability Secondary Assay for qHTS Assay for Epigenetic Modulators
# Settings: Normal 2 bronchial epithelial viability, MTS, 4 days
# Text: NIH Molecular Libraries Screening Centers Network [MLSCN] NIH Chemical Genomics Center [NCGC] MLSCN Grant: 1 X01 MH079860-01 Assay Provider: Elisabeth D. Martinez, University of Texas SW Medical Center NCGC Assay Overview: This secondary assay characterizes selected actives identified in the qHTS of the Locus Derepression (LDR) assay (PubChem AID 597). The LDR assay detects the derepression of a GFP reporter that is stably integrated in a region of the genome of murine c127i mammary cells that is presumably silenced. Compounds that cause derepression of the locus to express GFP are identified by enumerating GFP positive cells using a laser-scanning microplate cytometer. […] Normal 2 cell viability was measured using Cell Titer 96 AQueous One (Promega), an assay which detects the ability of metabolically active cells to reduce a tetrazolium salt substrate (MTS), into a soluble formazan product that can be measured by colorimetry.
# NCGC Assay Protocol Summary Normal 2 cells were plated in 96-well flat bottom tissue culture dishes (Corning) and grown overnight at 37 C and 5% CO2, then treated with compounds, incubated 4 days, and assayed for viability using the Cell Titer 96 AQueous One kit (Promega) according to the manufacturer's protocol. Absorbance at 490 nm and 650 nm (reference) was measured by a Spectra Max (Molecular Devices). […]
structure (smiles),measurement,value
CN1CSC(=S)N(C)C1,outcome,inactive
